Bioassay records as filed in PubChem BioAssay.
The sample as a whole holds a higher share of hits than the screen did.
Dicer inh: inhibitors of Dicer pre-microRNA processing, primary screen, biochemical, cat-ELCCA, chemiluminescence. cat-ELCCA pre-miR-21 Dicer processing; hits give high values. AID 1347074, 2019. hit rate 6% among 47,000. z-score at 25 µM; in the data active means z-score above about 3, passing the limit was not always enough;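 further: higher signal means more uncleaved substrate so more Dicer inhibition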
Numbers stand for hits.

What do the screens show for `CC(C)c1nnc(NC(=O)CSc2nnc3c(n2)[nH]c2ccccc23)s1`?
Dicer inh: inactive

How did COC(=O)c1cn(C(=O)COc2ccc(Cl)cc2)c2ccccc12 do in these assays?
Dicer inh: inactive

What do the screens show for `Cc1cc2ccccc2n2c(SCC(=O)c3ccc4c(c3)OCCO4)nnc12`?
Dicer inh: inactive

Results for Fc1ccc(C2C3CCc4ccccc4C3=NN2C(=S)Nc2ccc(Cl)cc2)cc1 (configuration not stated) ?
Dicer inh: inactive

How did CN(C)/C=N/NC(=O)Cc1csc2nc(-c3ccccc3)nn12 do in these assays?
Dicer inh: inactive

What do the screens show for `O=c1oc2c(-c3cccc(Cl)c3)cc(O)cc2s1`?
Dicer inh: 6.2

What do the screens show for `COc1ccc(O)c(C2=NN3C(C2)c2cc(Br)ccc2OC3c2ccncc2)c1` (configuration not stated)?
Dicer inh: 13.1

How did COc1ccc(-c2ccc(=O)[nH]n2)cc1 do in these assays?
Dicer inh: inactive

How did N=C(N)SCc1c(F)cccc1Cl do in these assays?
Dicer inh: inactive

What do the screens show for `COc1ccc(OCC2c3cc(OC)c(OC)cc3CCN2C(=O)c2cccc(Cl)c2)cc1` (configuration not stated)?
Dicer inh: inactive

What do the screens show for `CCOC(=O)N1CCc2c(sc(NC(=O)CSc3nnc(-c4cccs4)n3CC)c2C#N)C1`?
Dicer inh: inactive

What do the screens show for `Cc1cc(C)c(C(=O)CC2(O)C(=O)N(C)c3ccccc32)c(C)c1` (configuration not stated)?
Dicer inh: inactive

How did CCOC(=O)C(=CNNC(=O)CCc1ccc(O)cc1)C(=O)OCC do in these assays?
Dicer inh: inactive

Results for CCCOC(=O)C1=C(C)Nc2nnnn2C1c1ccccc1OCC (configuration not stated) ?
Dicer inh: 3.4

Results for Cc1ccc(Cl)c2c1NC(=O)C2(O)CC(=O)c1ccc(C(C)C)cc1 (configuration not stated) ?
Dicer inh: inactive

How did Cc1cccc(OCCSc2nc3ccccc3n2CCO)c1 do in these assays?
Dicer inh: 5.6

Results for CC(C)NC(=O)NNc1ccc(-c2csnn2)cc1 ?
Dicer inh: inactive

Results for O=C(/C=N/Nc1ccccc1)Nc1ccccc1C(=O)O ?
Dicer inh: inactive

Results for CCCN1C(=O)C(O)(CC(=O)c2c(C)coc2C)c2ccccc21 (configuration not stated) ?
Dicer inh: inactive

How did CCOc1ccccc1Oc1coc2cc(O)ccc2c1=O do in these assays?
Dicer inh: 3.3

How did CCSCCOC(=O)C1=C(C)NC2=C(C(=O)CC(C)(C)C2)C1c1ccc(OC(C)=O)cc1 (configuration not stated) do in these assays?
Dicer inh: inactive

What do the screens show for `C/C(Cc1ccccc1)=N\NC(=O)c1ccncc1`?
Dicer inh: inactive

What do the screens show for `Cc1nn2c(C(F)(F)F)cc(-c3ccncc3)nc2c1-c1ccc(Cl)cc1`?
Dicer inh: inactive

What do the screens show for `CC1(C)Cc2c(C#N)c(SCc3ccccc3)nc(N3CCOCC3)c2CO1`?
Dicer inh: inactive

Results for O=C(O)CN1C(=O)Nc2ccc(Br)cc2C1c1ccccc1 (configuration not stated) ?
Dicer inh: inactive

Results for CC(=O)Oc1c(I)c(=O)n(C)c2ccccc12 ?
Dicer inh: inactive

How did COC(=O)c1ccc(S(=O)(=O)NC2CCN(Cc3ccccc3)CC2)n1C do in these assays?
Dicer inh: inactive

Results for CCOC(=O)Cc1csc(NN=C(C)C)n1 ?
Dicer inh: inactive

Results for CNC(=S)NNC(=O)c1ccccc1Cl ?
Dicer inh: inactive

What do the screens show for `CC1CCc2c(sc3[nH]c(=S)n(-c4ccccc4)c(=O)c23)C1` (configuration not stated)?
Dicer inh: inactive

What do the screens show for `CC(C)(C)OC(=O)NCCNC(=S)NC1CCCCC1`?
Dicer inh: inactive

Results for Cn1c(Sc2ccc(C(F)(F)F)cc2[N+](=O)[O-])nnc1-c1csc2ccc(Cl)cc12 ?
Dicer inh: inactive

How did O=C1c2oc3ccc(Br)cc3c(=O)c2C(c2cccc(O)c2)N1Cc1ccc(F)cc1 (configuration not stated) do in these assays?
Dicer inh: inactive

How did N#C/C(=C\Nc1ccc(F)cc1F)C(=O)C1CC1 do in these assays?
Dicer inh: inactive

What do the screens show for `COc1ccc(/C=C2\CN(C)C/C(=C\c3ccc(OC)cc3)C2=O)cc1`?
Dicer inh: inactive

How did Cc1cc(C)c2c(N)c(C(=O)NCc3ccco3)sc2n1 do in these assays?
Dicer inh: inactive

What do the screens show for `Cc1cc2ncc(-c3ccnc(SCc4c(Cl)cccc4Cl)n3)c(C)n2n1`?
Dicer inh: 24

Results for COC(=O)c1ccc(C2NC(=O)c3c(sc4c3CCN(C)C4)N2)cc1 (configuration not stated) ?
Dicer inh: inactive

Results for COc1ccc(C(=O)C(OC(=O)c2ccncc2)c2ccccc2)cc1 (configuration not stated) ?
Dicer inh: inactive

Results for CN(C)c1ccc(/C=C2/OC(=S)NC2=S)cc1 ?
Dicer inh: 3.4

How did O=C(CSc1nc2c(c(C(F)(F)F)n1)CCc1ccccc1-2)Nc1cccnc1 do in these assays?
Dicer inh: inactive

What do the screens show for `CC1=N/C(=C/c2ccc(Cl)c(Cl)c2)C(=O)O1`?
Dicer inh: 3.2

What do the screens show for `COc1cc2[nH]c(Nc3ccc(Cl)cc3)c([N+](=O)[O-])c2cc1OC`?
Dicer inh: inactive

How did O=C(NCc1c(Cl)cccc1Sc1ccc(Cl)cc1)Nc1ccccc1 do in these assays?
Dicer inh: inactive

What do the screens show for `COc1ccc(NC(=O)OC(C)C)cc1`?
Dicer inh: 3.5

How did O=C1SCCC1NS(=O)(=O)c1ccccc1 (configuration not stated) do in these assays?
Dicer inh: inactive
